The list is not random: actives were taken first. Their share in the collection is about 12%.
Sfp inh: inhibitors of Bacillus subtilis Sfp phosphopantetheinyl transferase; 310,000 compounds, 3.5% hits; Biochemical Sfp PPTase activity, qHTS; Potency, µM, hits mostly inhibitors; AID 1490;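 further: the enzyme is Sfp with the accession as filed and its product quenches rhodamine fluorescence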
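Buffer: 50 mM Hepes-Na pH 7.6, 10 mM MgCl2, 0.01% Nonidet P-40, 0.01% BSA. Enzyme 15 nM, pre-exposed to compound 15 min; substrates then added and fluorescence change tracked over 30 min.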
VP16 counter: counter-screen for ROR gamma inhibitors: Gal4-VP16 reporter | Drosophila S2 Gal4-VP16 UAS-luciferase, luminescence, 20 h | Potency, µM (titrated, usually from 53.6 µM), hits mostly inhibitors | 310,000 compounds, 3.5% hits;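 further: Gal4-VP16 expression switched on by copper sulfate through the metallothionein promoter; nearly all actives have a fitted effect of over 50% in size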
ALDH1A1 inh: inhibitors of human aldehyde dehydrogenase 1A1; P00352; Purified ALDH1A1, NADH fluorescence, propionaldehyde substrate; Potency, µM (doses to about 75.3 µM), actives largely listed as inhibitors; 220,000 compounds, 7.3% hits; active means well fitted inhibition curve with a large enough effect, not every such curve was filed as active; inconclusive means small, poorly fitted or top-dose-only effect, or another doubt; inactive means no such curve, though single readings can be large or run the other way
Target sequence (P00352 whole entry, looked up): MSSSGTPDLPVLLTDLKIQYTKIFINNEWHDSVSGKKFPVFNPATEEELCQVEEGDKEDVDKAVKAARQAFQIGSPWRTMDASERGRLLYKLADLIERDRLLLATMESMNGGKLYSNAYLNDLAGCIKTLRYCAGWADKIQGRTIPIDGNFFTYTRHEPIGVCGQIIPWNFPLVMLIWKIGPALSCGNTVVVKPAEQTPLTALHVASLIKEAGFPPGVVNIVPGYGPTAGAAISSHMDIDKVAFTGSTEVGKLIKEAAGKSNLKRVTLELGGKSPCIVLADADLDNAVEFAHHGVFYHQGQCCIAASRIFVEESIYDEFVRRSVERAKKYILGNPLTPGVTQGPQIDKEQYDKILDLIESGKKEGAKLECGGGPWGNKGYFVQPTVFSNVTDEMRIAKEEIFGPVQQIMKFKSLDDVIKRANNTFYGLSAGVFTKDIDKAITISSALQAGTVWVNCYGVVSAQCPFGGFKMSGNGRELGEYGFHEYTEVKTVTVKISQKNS
PLK1 PBD block: PLK1 (human) polo-box domain binding inhibition; P53350; Potency, µM, usual class: inhibitors; 360,000 compounds, 2.8% hits; Plk1 PBD binding of FITC phosphopeptide, fluorescence polarization; AID 720504; further: series mostly up to about 57 µM; nearly all actives have a fitted effect of over 65% in size
RORg inh: blocks mouse ROR gamma transcriptional activity | 310,000 compounds, 5.4% hits | Drosophila S2 Gal4-RORgamma UAS-luciferase reporter, 20 h | P51450 | Potency, µM (top dose mostly 53.6 µM), hits mostly inhibitors; further: nearly all actives have a fitted effect of over 60% in size
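Stable Schneider cell line, Gal4 DNA-binding domain fused to ROR gamma, UAS-luciferase. Cmpd 1 hr RT → CuSO4 700 uM final → 20 hr RT → luciferase reagent 10 min → luminescence.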
Each line names hits and unclear results; the compound was inactive in the other large screens. Unless noted, the call rests on the fitted dose curve; in most records, active means well fitted curve in the direction sought with a large enough effect; inconclusive means small, poorly fitted or top-dose-only effect, or another doubt; inactive means no such curve, though single readings can be large; an effect the other way counts as inactive or inconclusive.

CCOC(=O)N1C/C(=C\c2ccccc2)C(=O)/C(=C/c2ccccc2)C1	VP16 counter inconclusive, ALDH1A1 inh inconclusive, RORg inh 18µM
COc1ccc(/C=C2\SC(=S)N(C(C)C(=O)NC3C=CS(=O)(=O)C3)C2=O)cc1 (stereo unspecified)	Sfp inh inconclusive, PLK1 PBD block inconclusive (no result: ALDH1A1 inh)
COc1cc(SC)ccc1C(=O)Nc1ccc(Br)cn1	VP16 counter 7.9µM, RORg inh 2µM
O=C(NCCc1cccnc1)c1cc(COc2ccc(F)cc2Cl)on1	none (no result: ALDH1A1 inh)
CCn1c(-c2ccc(N(C)C)cc2)nc2ccccc21	VP16 counter inconclusive, ALDH1A1 inh inconclusive, RORg inh 6.3µM
CCc1ccc(C(C)NC(=S)NCc2ccc(F)cc2)cc1 (stereo unspecified)	VP16 counter 5µM, RORg inh 2.2µM (no result: ALDH1A1 inh)
NS(=O)(=O)c1ccccc1	none (no result: ALDH1A1 inh)
COc1ccc2cc(C(c3nnnn3C(C)(C)C)N3CCc4ccccc4C3)c(=O)[nH]c2c1 (stereo unspecified)	Sfp inh inconclusive, ALDH1A1 inh inconclusive, RORg inh inconclusive (no result: PLK1 PBD block)
COc1ccc(-n2cccc2/C=C2/NC(=O)N(c3cccc(Cl)c3)C2=O)cc1	VP16 counter inconclusive
Cc1ccc(-c2nnc(SCC(=O)N/N=C/c3ccc(C)s3)n2-c2ccc(C)cc2)cc1	VP16 counter inconclusive, RORg inh 17.8µM
O=C1CSc2ccccc2N1Cc1ccccc1F	ALDH1A1 inh 22µM
CC(=O)c1ccc(NC(=S)NC(C)CCc2ccccc2)cc1 (stereo unspecified)	VP16 counter 20µM, RORg inh 7.9µM
Fc1ccc(CNCc2ccccc2Cl)cc1	ALDH1A1 inh 11µM
Cc1cccc(NC(=S)N2CCN(c3cc(C)ccc3C)CC2)c1	VP16 counter 5.6µM, RORg inh 4µM
CCc1nc2ccc(C(=O)NC(C)(C)C)cn2c1N(CC)Cc1cccc(Br)c1	none (no result: Sfp inh, VP16 counter, ALDH1A1 inh, RORg inh)
Cc1c(Cl)cccc1NC(=S)Nc1ccccn1	VP16 counter inconclusive, RORg inh 1µM
O=C(O)Cc1sc(N/N=C\c2ccncc2)nc1-c1ccccc1	Sfp inh 28µM (no result: ALDH1A1 inh)
N#C/C(=C\c1cccn1-c1ccccc1)C(=O)NC1CCCCC1	ALDH1A1 inh 7.1µM
O=C(CSc1nc2ccccc2o1)Nc1nc(-c2ccccc2)cs1	none
Fc1cccc(Cc2c(-c3ccco3)nc3c4ccccc4ccn23)c1	none (no result: Sfp inh, VP16 counter, ALDH1A1 inh, RORg inh)
Cc1ccc(-c2csc(=S)n2CC(=O)OCC(=O)NCc2ccco2)cc1	Sfp inh 22µM, VP16 counter inconclusive, ALDH1A1 inh inconclusive
O=C(O)CNC(=O)c1ccc([N+](=O)[O-])cc1	none (no result: Sfp inh, PLK1 PBD block)
CC(C)CN(CC(C)C)C1=N/C(=C\c2ccco2)C(=O)N1c1ccccc1	Sfp inh 32µM, ALDH1A1 inh 13µM
OCc1cc2c(cn1)[nH]c1ccccc12	ALDH1A1 inh inconclusive (no result: VP16 counter, PLK1 PBD block, RORg inh)
COc1ccc(/C=N/NC(=O)CCN2CCN(c3ccccc3)CC2)c(OC)c1OC	RORg inh inconclusive
COc1cc(OC)c(NC(=S)NCc2ccc(F)cc2)cc1Cl	RORg inh inconclusive
CCN(CC)S(=O)(=O)c1ccc(Cl)c(NC(=O)COC(=O)c2ccc(O)cc2)c1	ALDH1A1 inh 16µM
COc1ccccc1CN1CCN(C(CC(C)C)c2nnnn2Cc2cccs2)CC1 (stereo unspecified)	Sfp inh 89.1µM
O=C(CCCCCN1C(=O)c2ccccc2C1=O)Nc1ccc2c(c1)OCCO2	ALDH1A1 inh 28.2µM
COc1cc(/C=C(\C#N)C(=O)NC2CCCCC2)ccc1OCc1ccc(C(=O)O)cc1	Sfp inh inconclusive, VP16 counter inconclusive, ALDH1A1 inh 14µM, RORg inh 13µM
c1ccc(C[n+]2c(-c3ccccc3)csc2Nc2ccccc2)cc1	ALDH1A1 inh inconclusive
CCOc1cc(C=O)ccc1OCCCN1C(=O)NC(C)(C)C1=O	ALDH1A1 inh inconclusive
O=C(COC(=O)COc1ccc(Cl)cc1)NC1CCCC1	none (no result: Sfp inh, VP16 counter, ALDH1A1 inh, RORg inh)
Cc1ccc(C(O)c2ncc(-c3ccccc3F)[nH]2)c(C)c1 (stereo unspecified)	none (no result: Sfp inh, VP16 counter, ALDH1A1 inh, RORg inh)
CCOC(=O)C1CCN(C(=O)COC(=O)c2cccc(NS(=O)(=O)c3ccccc3)c2)CC1	none (no result: Sfp inh, VP16 counter, ALDH1A1 inh, RORg inh)

Source: PubChem BioAssay
